VCAM1 pot = potentiators of TNFa-induced VCAM1 expression, primary screen, imaging, HUVEC, TNFa stimulus, immunofluorescence | 93,000 compounds, 0.19% hits | HUVEC TNFa-stimulated VCAM-1 immunofluorescence, high-content imaging; scaled per plate to unstimulated/TNFa-only wells | activation, % at 2 µM;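 active = activation above the screen mean plus 3 SD, with well images confirming the hit on visual review, cut at about 28% in these data, passing the limit was not always enough; inconclusive = activation above that limit but images do not confirm it; inactive = activation not above that limit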;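 also: signal is the number of cytoplasmic VCAM-1 stained grains per positive cell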
VCAM1 pot confirm = potentiators of TNFa-induced VCAM1 expression, confirmation, imaging, HUVEC, triplicate retest. 230 tested, under 10 active. HUVEC TNFa-stimulated VCAM-1 immunofluorescence imaging. activation, % at 2 µM. shares compounds with VCAM1 pot;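 active = activation above 30% in triplicate retests at 2 µM, then confirmed by visual review of the well images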;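 also: scaled per plate between unstimulated and TNFa-stimulated DMSO control wells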
The depositor's hits bear a star; ? = inconclusive. Many of the other results were omitted from the sample, so hits are more common in it than they were.

SMILES	VCAM1 pot	others
Cn1c(=O)[nH]c2sc3c(c2c1=O)CC(C)(C)OC3	7.4
NC(=O)C1CCN(C(=O)CSc2ccccn2)CC1	41.0*	VCAM1 pot confirm=-6.1
O=C(NCc1ccccc1)c1ccc(C(=O)N(C2CCCCC2)C2CCCCC2)cc1	1.2
CC(C)c1ccc(NC(=O)C(c2ccccc2)N2CCC3(CC2)OCCO3)cc1 (stereo not drawn)	-2.1
CC(C)(C)NC(=O)C(=O)NNC(=O)C12CC3CC(CC(C3)C1)C2	-4.7
O=C(CN1CCCCCC1)Nc1ccc(Br)cc1	33.6*	VCAM1 pot confirm=-7.3
COc1ccc(C(C#N)(CCC#N)CCC#N)cc1OC	36.8*	VCAM1 pot confirm=-18.7
Cc1ccnc(SCCn2c(N3CCCCC3)nc3c2c(=O)n(C)c(=O)n3C)n1	-3.4
NC(=O)c1oc2ccccc2c1NC(=O)CN1CCCCC1	5.9
CCc1ccc(OCC(=O)NCc2ccco2)c(Br)c1	-6.8
Cc1nc2ccccc2n1CC(O)COC1CCCCC1 (stereo not drawn)	3.2
Cc1cc(C)c2c(n1)sc1c(N3CCN(CCO)CC3)ncnc12	?	VCAM1 pot confirm=-13.1
O=C(CCCSc1nc2ccccc2s1)NC1=NCCS1	-14.2
CCOC(=O)C1=NN(c2ccccc2C)C2=NC(C)=C(C(=O)OC)C(c3cccs3)N12 (stereo not drawn)	14.8
O=C1CC(N2CCOCC2)C(=O)N1c1ccc2c(c1)OCO2 (stereo not drawn)	10.7
O=C(Cc1ccccc1)Nc1ccc2oc(-c3cccnc3)nc2c1	1.8
Cc1nc(CS(=O)(=O)c2ccccc2)cc(N2CCOCC2)n1	-3.0
O=C(CC1NC2CCCCC2NC1=O)Nc1cccc(C(F)(F)F)c1 (stereo not drawn)	-1.0
CC1CCCCN1C(=O)Cn1cc(C(=O)c2ccco2)c2ccccc21 (stereo not drawn)	-16.3
Cc1ccc(OCCSc2nnc(-c3cccs3)n2C)cc1	6.7
CC(Sc1nnc(-c2cccs2)n1-c1ccccc1)C(=O)NCc1ccco1 (stereo not drawn)	-2.6
COc1ccc2c(c1OC)C(=O)OC2Nc1ccccn1 (stereo not drawn)	53.6*	VCAM1 pot confirm=-13.1
Cc1nccn1CC(O)COc1ccccc1 (stereo not drawn)	8.0
Cc1nc(N2CCN(C(=O)c3ccc(Cl)cc3)CC2)c(C#N)c2c1COC(C)(C)C2	49.9*	VCAM1 pot confirm=-16.4
O=C(COC(=O)CCS(=O)(=O)c1ccc(Cl)cc1)NC1CCCCC1	54.5*	VCAM1 pot confirm=-14.5
SMILES	VCAM1 pot	others
N#CCCN(C(=O)CSc1ccc2c(c1)OCCO2)c1ccc(F)cc1	-26.5
CC(C)C(=O)Nc1sc2c(c1C#N)CCCCC2	-25.6
Cc1ccc(CNC(=O)CS(=O)CC(=O)O)cc1 (stereo not drawn)	8.1
O=C(COc1ccc(Br)cc1)Nc1ccc(-c2nnc(-c3ccco3)o2)cc1	-2.2
Nc1nnc(SCc2ccccc2F)n1-c1ccccc1	-9.0
O=C(NC1CC1)c1ccc(S(=O)(=O)NCC2CCCCC2)cc1	-52.0
CCOc1ccccc1N1CCN(C(=O)c2cccc(-c3ccc(O)cc3)c2)CC1	-44.4
CC(Oc1ccc(Cl)cc1Cl)C(=O)Nc1ccc2oc(-c3ccncc3)nc2c1 (stereo not drawn)	5.9
S=C(Nc1ccccc1)Nc1cc(Cl)ccc1Oc1ccccc1	2.2
CCOC(=O)C1=NN(c2ccc(Cl)cc2)C(c2ccccc2)CC1=O (stereo not drawn)	-25.6
COc1cccc(S(=O)(=O)N2CCN(c3ccccc3F)CC2)c1	-13.6
CCOc1nc(-c2ccncc2)nc2ccccc12	43.4*	VCAM1 pot confirm=-8.9
CSc1cccc(NC(=O)c2c(Cl)cnn2C)c1	-32.6
Cc1cc(NCc2ccccn2)ccc1Br	2.9
CCCCC(=O)Nc1ccc(C(=O)N2CCCC(C(=O)OCC)C2)cc1 (stereo not drawn)	-37.7
COc1ccc(C(=O)NCC(=O)n2nc(C)cc2C)cc1OC	22.2
C=CCNc1oc(-c2ccc(OC)cc2)nc1C#N	44.8*	VCAM1 pot confirm=-10.1
COCCn1c(SCC(=O)Nc2nnc(C)s2)nnc1-c1c[nH]c2ccccc12	5.2
COc1ccccc1OCC(=O)Nc1ccc(C(N)=O)cc1	50.7*	VCAM1 pot confirm=-16.1
CC(C)(C)NC(=O)C(c1ccccc1)N(C(=O)C1CSC(=O)C1)c1ccccc1 (stereo not drawn)	-2.2
Cc1cc(C(=O)COC(=O)CCc2nc3ccccc3s2)c(C)n1C	0.5
CC1CCN(c2ccccc2NC(=S)NC(=O)c2ccco2)CC1	-6.2
O=C(Nc1ccc(-c2nc3cc(Cl)ccc3o2)cc1)C1CCCO1 (stereo not drawn)	34.0
Cc1cc(C)c(OCC(=O)Nc2cccc(O)c2)cc1C	26.5
Cc1cc(C)c2c(N)c(C(=O)N3CCN(c4ncccn4)CC3)sc2n1	-22.4
SMILES	VCAM1 pot	others
Cc1ccc(/C=C2/SC(=S)N(CC(=O)Nc3ncc(Cc4ccc(C)cc4)s3)C2=O)cc1	0.0
Cc1cc(C(F)(F)F)nc(NCc2cccnc2)n1	?	VCAM1 pot confirm=-16.9
CC(O)(CS(=O)(=O)Cc1ccccc1)C(=O)Nc1ccc(C(F)(F)F)cc1 (stereo not drawn)	2.1
FC(F)(F)c1cc(-c2ccc3c(c2)OCO3)nc(NCc2ccco2)n1	-77.6
Cc1nccn1CC(O)COC1CCCCC1 (stereo not drawn)	?	VCAM1 pot confirm=-19.9
Cc1cc(C(=O)OC2CCOC2=O)c2ccccc2n1 (stereo not drawn)	7.4
Cc1cc(=O)oc2ccc(OCC(=O)N3CCC(C)CC3)cc12	-37.0
CCN(CC)S(=O)(=O)c1ccc(C(=O)NCCCN=C2NS(=O)(=O)c3ccccc32)cc1	-48.5
CC1CCCC(NC(=O)COC(=O)c2ccc3ccccc3n2)C1C (stereo not drawn)	-28.4
CC(C)(C)n1[nH]c2c3c(ccc2c1=O)C(=O)c1ccccc1C3=O	37.0*	VCAM1 pot confirm=-3.7
COCCNC(=O)CC(c1ccccc1)c1ccccc1	10.7
CCC1CCCCN1C(=O)CSc1nnc(-c2ccc3c(c2)OCCO3)o1 (stereo not drawn)	-7.9
COc1cc(OC)cc(-c2nnc(SCC(=O)N3c4ccccc4Sc4ccccc43)o2)c1	5.9
CC(C)(C)Nc1nc(NCc2cccnc2)nc(N2CCOCC2)n1	-14.0
Cc1nc(NCc2ccccc2)[nH]c(=O)c1CCC(C)C	?	VCAM1 pot confirm=-16.4
CCN(CC)c1ccc(NC(=O)c2ccc(Br)o2)c(C)c1	8.0
CCOCCCNC(=O)C(NC(=O)c1ccc(=O)[nH]c1)c1ccccc1 (stereo not drawn)	5.6
COc1ccc(N/C(=N\c2nc(C)cc(C)n2)NC(=O)C(C)C)cc1OC	2.7
Cn1c(SCC(=O)NC2CCCCC2)nnc1-c1cccc(N)c1	-53.6
Cc1cc(N2C(=O)C(=O)/C(=C(/O)c3ccc(F)cc3)C2c2ccc(F)cc2)no1 (stereo not drawn)	5.5
COc1ccc2c(C)cc(SCC(=O)N3CCOCC3)nc2c1	?	VCAM1 pot confirm=-21.1
O=C(NC1CCCCC1)C1CCCN1S(=O)(=O)c1cccc2nsnc12 (stereo not drawn)	-1.2
Cc1cc2nc(-c3ccc(NC(=O)C(C)C)cc3)oc2cc1C	58.0*	VCAM1 pot confirm=-2.6
CCOC(=O)Cn1nc(/C=C/c2ccc(C(C)C)cc2)ccc1=O	5.1
CCc1nnc(NC(=O)c2ccc(OC)cc2OC)s1	64.3*	VCAM1 pot confirm=-1.2
CC(=O)Oc1ccc2cc(-c3nc4ccccc4n3C)c(=O)oc2c1	48.3*	VCAM1 pot confirm=-14.6
O=C(CN1C(=O)c2ccccc2C1=O)NCC1COc2ccccc2O1 (stereo not drawn)	-16.8
OC(COCc1ccc2c(c1)OCO2)CN1CCN(Cc2ccccc2)CC1 (stereo not drawn)	-11.7

Screening results (PubChem BioAssay)
